# The panel holds about 83,000 compounds, 20% with a hit somewhere; the sample as a whole holds those more often.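 Interpretation: 100, growth as untreated; towards 0, rising growth inhibition; 0, no net growth; 0 to -100, cell death. Compounds scoring below 10 were considered active.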 Calls of active or inactive are those of the source.
# Tested on: A549/ATCC NSCLC
# Assay: NCI-60 one-dose screen, 48 h (100 = growth as untreated, 0 = no growth, -100 = all killed)
# Conditions: 10 µM unless noted
row,Compound,growth
1,COC(=O)CC12CC(NC(=O)c3csc([C@@H](C[C@H](C(C)C)N(C)C(=O)[C@@H](NC(=O)[C@H]4CCCCN4C)C(C)C)OC(C)=O)n3)(C1)C2,18% (inactive)
2,C#Cc1ccc2c(c1)C(c1ccccc1)=NCC(=O)N2C,53.6% (inactive)
3,COc1cccc2c1c(C(=O)C(=O)Nc1ccn[nH]1)cn2Cc1ccc(F)cc1,86.3% (inactive)
4,Clc1cccc(Cl)c1Cl,85.9% (inactive)
5,O=c1[nH]cc(N(CCCl)CCCl)c(=O)[nH]1,77.5% (inactive)
6,CC(C)(N)Cc1ccccc1,103% (inactive)

# Tested on: 786-0 renal
# Assay: as above
# Conditions: 10 µM unless noted
row,Compound,growth
1,CC[C@H](C)[C@H](NC(=O)c1ccccn1)C(=O)N(C)[C@H](C[C@@H](OC(C)=O)c1nc(C(=O)N[C@@H](Cc2ccccc2)C[C@H](C)C(=O)OC)cs1)C(C)C,30.4% (inactive)
2,O=[N+]([O-])c1cnc[nH]1,112% (inactive)
3,CC(=O)O[C@H]1CC[C@]2(C)[C@H]3CC[C@]4(C)[C@@H](OC(C)=O)CC[C@H]4[C@@H]3[C@@H](C)[C@]2(O)C1,103% (inactive)
4,CCN(CC)CCOC(=O)C(OC(C)C)(c1ccccc1)c1ccccc1,88.2% (inactive)
5,O=C1NC(=O)C(=Cc2cccn2CCCCCn2c3ccccc3c(=O)c3ccccc32)C(=O)N1,99% (inactive)
6,COc1ccc(Nc2ccc([N+](=O)[O-])cc2[N+](=O)[O-])cc1CN(CCCl)CCCl,18.4% (inactive)
7,CCCC[C@H](NC(=O)[C@H]1CCCCN1C)C(=O)N(C)[C@H](C[C@@H](OC(C)=O)c1nc(C(=O)N[C@@H](Cc2ccccc2)C[C@H](C)C(=O)OCC)cs1)C(C)C,3.81% (active)
8,Nc1c(F)cc(-c2nc3cc(F)ccc3[se]2)cc1F,104% (inactive)
9,COC(=O)[C@H](Cc1ccccc1)NC(=O)c1csc([C@@H](C[C@H](C(C)C)N(C)C(=O)[C@@H](NC(=O)[C@H]2CCCCN2C)C2CC2)OC(C)=O)n1,11.7% (inactive)
10,COC(=O)[C@@H](C)C[C@H](Cc1ccccc1)NC(=O)c1nc([C@@H](C[C@H](C(C)C)N(C)C(=O)[C@@H](NC(=O)[C@H]2CC(=O)CCN2C)C(C)C)OC(C)=O)sc1C(C)C,6.83% (active)
11,CC(C)=CCC[C@H](C(=O)O)[C@@H]1CC[C@]2(C)C3=C(CC[C@@]12C)[C@@]1(C)CC[C@H](O)C(C)(C)[C@@H]1CC3,92% (inactive)
12,C=CC[PH+](c1ccccc1)c1ccccc1.C=CC[PH+](c1ccccc1)c1ccccc1.[Cl][Pt][Cl],49.7% (inactive)
13,CN1CCC(O)(c2ccc(F)cc2)C(C(=O)c2ccc(F)cc2)C1 (stereo not drawn),102% (inactive)
14,COc1ccc2c(c1)c(-c1nc(-c3c[nH]c4ncccc34)cs1)cn2CCN1CCOCC1,55.5% (inactive)
15,COC(=O)[C@@H](C)C[C@H](Cc1ccccc1)NC(=O)c1csc([C@@H](C[C@H](C(C)C)N(C)C(=O)[C@@H](NC(=O)[C@H]2CCCCN2C)C(C(F)(F)F)C(F)(F)F)OC(C)=O)n1,-5.39% (active)
16,CN1CC(=O)N(O)C1(C)c1cccnc1 (stereo not drawn),99.5% (inactive)
17,COc1cc(/C=C/[N+](=O)[O-])cc(OC)c1,-45.3% (active)
18,CC12CCC3C(CCC4Cc5[nH]c6ccccc6c5CC43C)C1CCC2O (stereo not drawn),33.5% (inactive)
19,COC(=O)C12CC(NC(=O)c3csc([C@@H](C[C@H](C(C)C)N(C)C(=O)[C@@H](NC(=O)[C@H]4CCCCN4C)C(C)C)OC(C)=O)n3)(C1)C2,18.2% (inactive)

row,Compound,growth
1,CC1CN1CCCCN1CC1C (stereo not drawn),103% (inactive)
2,CC(=O)O[C@H](C[C@H](C(C)C)N(C)C(=O)[C@@H](NC(=O)[C@H]1CCCCN1C)C(C)C)c1nc(C(=O)NC2CCC(C(=O)O)CC2)cs1 (stereo partly drawn),46% (inactive)
3,CC[C@H](C)[C@@H]([C@@H](CC(=O)N1CCC[C@H]1[C@H](OC)[C@@H](C)C(=O)N[C@H](C)[C@@H](O)c1ccccc1)OC)N(C)C(=O)[C@@H](NC(=O)[C@@H](NC)C(C)C)C(C)C,21.2% (inactive)
4,CCNc1nc(Cl)nc(NCC)n1,108% (inactive)
5,CCOP(=O)(NC[C@H]1O[C@](O)(CO)[C@@H](O)[C@@H]1O)OCC,99.8% (inactive)
6,CCCc1cc(O)c2c3c(c(=O)oc2c1)CN(C)CC3,55% (inactive)
7,CCCCN1CCCC[C@@H]1C(=O)N[C@H](C(=O)N(C)[C@H](CCc1nc(C(=O)N[C@@H](Cc2ccccc2)C[C@H](C)C(=O)OC)cs1)C(C)C)[C@@H](C)CC,66.8% (inactive)
8,O=C([O][Hg][CH2]C1COCC([CH2][Hg][O]C(=O)c2ccccc2)O1)c1ccccc1 (stereo not drawn),104% (inactive)
9,CN[C@]1(c2ccccc2Cl)CCCC[C@H]1NCCCN1CCN(C)CC1,92.2% (inactive)
10,Cn1cc(-c2csc(-c3cn(CCN4CCOCC4)c4ccc(F)cc34)n2)c2cccnc21,56.3% (inactive)
11,CC(C)CCC1(CCCl)C(=O)NC(=O)NC1=O,96.1% (inactive)
12,O=C(CCCC1CCCCC1)OCC(Cl)(Cl)Cl,102% (inactive)
13,COC(=O)CC12CC(NC(=O)c3csc([C@@H](C[C@H](C(C)C)N(C)C(=O)[C@@H](NC(=O)[C@H]4CCCCN4C)C(C)C)OC(C)=O)n3)(C1)C2,12% (inactive)
14,C#Cc1ccc2c(c1)C(c1ccccc1)=NCC(=O)N2C,59% (inactive)
15,COc1cccc2c1c(C(=O)C(=O)Nc1ccn[nH]1)cn2Cc1ccc(F)cc1,92.4% (inactive)
16,Clc1cccc(Cl)c1Cl,96.1% (inactive)
17,O=c1[nH]cc(N(CCCl)CCCl)c(=O)[nH]1,44.9% (inactive)
18,CC(C)(N)Cc1ccccc1,91.3% (inactive)
